Measurements from the supplement of paper PMC4709259.
Structures can show the parent of a compound that is named as a salt. ± gives the standard deviation.

Tests used:
[1] = system: Jurkat; test: mean cell size (FSC-A) relative to DMSO control (fraction of control); higher = larger cells; settings: 48 h
Procedure, shortened: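 Jurkat cells at 600 cells/µl were incubated for 1 h and then treated for 48h with the Enzo Screen-Well FDA Approved Drug Library v2.0 at 25µM, with DMSO at 0.9% (v/v) final. Compounds that reduced counts below 20% of controls were retested in 10-fold dilutions down to 25nM. Cell count and mean cell size, taken as forward scatter area, were measured by flow cytometry relative to solvent-only controls. Each plate carried 6-12 controls, and values are means of 3 biological replicates.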

[2] = system: Jurkat; test: cell count relative to DMSO control (fraction of control); higher = more cells (less growth inhibition); settings: 48 h

OCCN1C[C@H](O)[C@@H](O)[C@H](O)[C@H]1CO [Miglitol] (concentration: 25 µM)
mean cell size [1]: 0.994 ± 0.04 | cell count [2]: 0.767 ± 0.14

CCCCN1C[C@H](O)[C@@H](O)[C@H](O)[C@H]1CO [Miglustat (N-Butyldeoxynojirimycin·HCl)] (concentration: 25 µM)
mean cell size [1]: 0.9757 ± 0.0093 | cell count [2]: 0.81 ± 0.045

OCCN(CCO)c1nc(N2CCCCC2)c2nc(N(CCO)CCO)nc(N3CCCCC3)c2n1 [Dipyridamole] (concentration: 25 µM)
mean cell size [1]: 0.9538 ± 0.0084 | cell count [2]: 0.652 ± 0.1

Cn1c(=O)c2c(ncn2CC(O)CO)n(C)c1=O (stereo not given) [Dyphylline] (concentration: 25 µM)
mean cell size [1]: 0.966 ± 0.022 | cell count [2]: 0.81 ± 0.037

CC1(C)NC(=O)N(c2ccc([N+](=O)[O-])c(C(F)(F)F)c2)C1=O [Nilutamide] (concentration: 25 µM)
mean cell size [1]: 0.954 ± 0.029 | cell count [2]: 0.638 ± 0.066

Cc1cccc(Nc2ccccc2C(=O)O)c1C [Mefenamic Acid] (concentration: 25 µM)
mean cell size [1]: 0.938 ± 0.025 | cell count [2]: 0.655 ± 0.14

Cc1ccc(-c2cc(C(F)(F)F)nn2-c2ccc(S(N)(=O)=O)cc2)cc1 [Celecoxib] (concentration: 25 µM)
mean cell size [1]: 0.966 ± 0.029 | cell count [2]: 0.514 ± 0.11

C#Cc1cccc(Nc2ncnc3cc(OCCOC)c(OCCOC)cc23)c1 [Erlotinib] (concentration: 25 µM)
mean cell size [1]: 0.838 ± 0.026 | cell count [2]: 0.666 ± 0.04

CCN(CC)C(=O)C1(c2ccccc2)CC1CN (stereo not given) [Milnacipran·HCl] (concentration: 25 µM)
mean cell size [1]: 0.977 ± 0.032 | cell count [2]: 0.792 ± 0.1

CCc1ccc(CCOc2ccc(CC3SC(=O)NC3=O)cc2)nc1 (stereo not given) [Pioglitazone·HCl] (concentration: 25 µM)
mean cell size [1]: 0.966 ± 0.039 | cell count [2]: 0.906 ± 0.16
